From PubChem BioAssay
Calls of active or inactive are those of the source.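 How the source made its calls, unless noted: active means compounds whose cell count with miR-34 switched on is under 0.7 times the count with it off; inactive means the rest.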

Columns and labels:
[1] = viability loss with induced miR-34 in A549 – imaging, A549 dox-inducible miR-34, nuclei and caspase counts, primary screen (AID 1347080); details: A549 miR-34 inducible, Hoechst nuclei count, 48 h
[2] = MELAS cybrid and Rieske KO viability enhancers – cell-based, MELAS cybrids, Rieske KO mouse fibroblasts, CellTiter-Glo, primary screen (AID 1508586;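 active means mean z-score across replicates of 1.96 or higher in either the MELAS or the Rieske mutant cell line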;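 further: z relative to plate mean and SD of compound and empty wells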); details: low glucose
[3] = P. berghei load reduction in hepatocytes – cell-based, HepG2, luciferase luminescence, HepG2 viability, primary screen (AID 624349; in the data active means parasite load remaining mostly below about 12%, no sharp cut-off; inactive means mostly above about 10%;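 further: 100% = mean of DMSO negative control wells on the same plate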); details: P. berghei liver stage in HepG2, luciferase luminescence, concentration not given here; parasite load remaining: stronger effect = lower value; viability: measured here: HepG2 viability without parasites
[4] = galactose survival enhancers in mitochondrial complex I cybrids – cell-based, galactose medium, ATP luminescence, primary screen (AID 1645843;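 active means z-score of at least 1.8 in each of two replicates, scored against plate mean and spread of sample wells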;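 further: positive z means more ATP and so rescue of galactose-driven cybrid death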); details: complex I mutant cybrid cells, 72 h, stronger effect = higher value
[5] = stronger effect = lower value, cell number ratio, induced over uninduced
[6] = measured here: relative caspase fold change +Dox/-Dox
[7] = measured here: total cells with miR-34 induction, stronger effect = lower value
[8] = measured here: total cells without miR-34 induction
[9] = MELAS cybrid survival, CellTiter-Glo 48 h, stronger effect = higher value
[10] = Rieske KO mouse fibroblast survival, CellTiter-Glo 72 h

| SMILES | fold change [1, 5] | fold change [1, 6] | cell count [1, 7] | cell count [1, 8] | z-score [2, 9] | z-score [2, 10] | fold change ([1]; stronger effect = lower value) | parasite load remaining [3] | viability [3] [%] | z-score [4] |
| --- | --- | --- | --- | --- | --- | --- | --- | --- | --- | --- |
| CC(=O)O[C@@]12CO[C@@H]1CC(O)[C@@]1(C)C(=O)C(O)C3=C(C)C(O)C[C@@](O)(C(OC(=O)c4ccccc4)[C@H]21)C3(C)C (stereo partly specified) | 1 (inactive) | 0.634 | 6370 | 6370 | -0.382 (inactive) | 1.02 | – | – | – | – |
| O=C1C=CC[C@@H]2[C@@H]3CCCN4CCC[C@@H](CN12)[C@@H]34 | 0.92 (inactive) | 0.733 | 9530 | 10400 | -0.329 (inactive) | 0.595 | – | – | – | – |
| COc1ccc(S(=O)(=O)N(CCO)c2ccccc2CN(C)CC=Cc2ccc(Cl)cc2)cc1 | 0.937 (inactive) | 0.634 | 5210 | 5560 | -0.474 (inactive) | -0.774 | – | – | – | – |
| CC(C)(C)[C@@]1(O)C[C@@H]2OC(=O)C[C@@]23C(=O)O[C@H]2OC(=O)C(O)C213 (stereo partly specified) | 0.894 (inactive) | 1.49 | 8490 | 9500 | -0.286 (inactive) | 0.895 | – | – | – | – |
| c1cc2c(cc1C1OC[C@H]3C(c4ccc5c(c4)OCO5)OC[C@H]13)OCO2 (stereo partly specified) | 0.925 (inactive) | 0.861 | 8900 | 9620 | -0.349 (inactive) | 0.747 | – | – | – | – |
| CC(=O)Nc1ccc(Cc2ccc(NC(C)=O)cc2)cc1 | – | 0.668 | 8350 | 9400 | -0.423 (inactive) | 0.257 | 0.888 (inactive) | – | – | – |
| CN1CCN(c2nc3ccccc3nc2Cl)CC1 | 0.946 (inactive) | 0.445 | 7800 | 8250 | -0.222 (inactive) | -0.11 | – | – | – | – |
| CCCC[N+]1(C)[C@@H]2CC(OC(=O)C(CO)c3ccccc3)C[C@H]1[C@@H]1O[C@@H]12 (stereo partly specified) | 0.94 (inactive) | 1.14 | 9330 | 9930 | -0.311 (inactive) | 0.426 | – | – | – | – |
| O=c1[nH]c2ccc(Cl)cc2c(NC2CN3CCC2CC3)c1-c1nc2ccccc2[nH]1 (stereo unspecified) | 0.941 (inactive) | 1.09 | 1120 | 1200 | 1.28 (inactive) | -3.49 | – | – | – | – |
| O=C1CC[C@@]2(O)C3Cc4ccc(O)c5c4[C@@]2(CCN3CC2CC2)C1O5 (stereo partly specified) | – | 4.62 | 8340 | 9040 | 1.92 (inactive) | -1.89 | 0.922 (inactive) | – | – | – |
| C=CCN1CC[C@]23c4c5ccc(O)c4O[C@H]2C(=O)CC[C@@]3(O)C1C5 | – | 1.73 | 7860 | 8350 | 0.0762 (inactive) | -0.34 | 0.942 (inactive) | – | – | – |
| C[C@]12CCC(O)CC1=CC[C@@H]1[C@H]2CC[C@]2(C)C(=O)CC[C@@H]12 (stereo partly specified) | – | 0.858 | 8270 | 9530 | -0.412 (inactive) | 0.289 | 0.867 (inactive) | – | – | – |
| CC1CC[C@H]2C(C)C(=O)O[C@@H]3O[C@@]4(C)CC[C@@H]1[C@]32OO4 (stereo partly specified) | 0.916 (inactive) | 0.744 | 6910 | 7540 | -0.427 (inactive) | 0.217 | – | – | – | – |
| CN(C)C1C(=O)C(C(N)=O)=C(O)[C@@]2(O)C(=O)C3=C(O)c4c(O)cccc4[C@@](C)(O)[C@H]3C(O)[C@@H]12 (stereo partly specified) | 0.897 (inactive) | 0.837 | 7930 | 8840 | -0.21 (inactive) | 0.479 | – | – | – | – |
| CC1C=CC=CCCC=CC=CC=CC=CC(OC2OC(C)C(O)C(N)C2O)CC2O[C@@](O)(CC(O)C(O)CCC(O)CC(O)CC(O)CC(=O)OC(C)C(C)C1O)CC(O)C2C(=O)O (stereo partly specified) | 0.946 (inactive) | 1.01 | 7910 | 8370 | 0.0382 (inactive) | 0.415 | – | – | – | – |
| COC1=C[C@@H]2C3Cc4ccc(OC)c(O)c4[C@]2(CCN3C)CC1=O | – | 0.909 | 8920 | 9970 | -0.311 (inactive) | 0.879 | 0.895 (inactive) | – | – | – |
| C[C@]12CCC(=O)C(O)=C1CC[C@@H]1[C@H]2CC[C@]2(C)C(=O)CC[C@@H]12 | – | 0.764 | 8100 | 9210 | -0.345 (inactive) | 0.332 | 0.879 (inactive) | – | – | – |
| O=c1cccc2n1CC1CNCC2C1 (stereo unspecified) | – | 1.17 | 7650 | 8430 | -0.233 (inactive) | -0.215 | 0.908 (inactive) | – | – | – |
| CC(=Cc1csc(C)n1)C1CC2OC2CCCC(C)C(O)C(C)C(=O)C(C)(C)C(O)CC(=O)O1 (stereo unspecified) | 1.08 (inactive) | 1.17 | 1520 | 1410 | 1.25 (inactive) | 0.224 | – | – | – | – |
| CC1OC(OC2CC(O)[C@]3(CO)[C@H]4C(O)C[C@]5(C)C(C6=CC(=O)OC6)CC[C@]5(O)[C@@H]4CC[C@]3(O)C2)C(O)C(O)C1O (stereo partly specified) | 0.851 (inactive) | 1.17 | 388 | 456 | 0.346 (inactive) | -0.151 | – | – | – | – |
| C=C1N[C@@H](Cc2ccc3[nH]cc(CCN(C)C)c3c2)CO1 | – | 1.08 | 9100 | 11400 | 0.499 (inactive) | 0.377 | 0.795 (inactive) | 49.1% (inactive) | 107 | 0.28 (inactive) |
| NCCc1ccc(S(N)(=O)=O)cc1 | – | 0.315 | 9210 | 10400 | -0.0994 (inactive) | 0.0645 | 0.884 (inactive) | – | – | 0.495 (inactive) |
